Assay results from the OligoGym collection.

Molecular target: NMRAL1
Test: pooled miR-30 sensor sort-seq; sequence = guide strand
Conditions: shRNA
Note: reference of the scale not given here.

Sequence	sensor-assay potency score (higher = more potent)
TACTCCTCGGCCGTGTGCCTGC	-0.836
TTTGCTGCCTTCTTCCTAGGGT	0.121
TTGGCATCGTGCACGACCTTGC	0.214
TTCGTAGTCCTCAGGAGTCATC	-1.71
TACTTCTGCACCTTGCAGCCTC	-0.418
TAATTGGTCACGATGAAGGTGG	-0.074
TCCTTTGCTGCCTTCTTCCTAG	-1.25
TCGGGTCACCACTCGAACCTTG	-0.891
TTGATGTTCTCCAGGCCGCTGT	-0.625
TTCTGCACCTTGCAGCCTCAGC	-0.852

Molecular target: NMUR2
Test: as above
Conditions: shRNA

Sequence	sensor-assay potency score (higher = more potent)
TTTGAATATTTGCATTCCCTTC	-0.976
TAGTTTGTTCTTGACATCTGTT	-0.227
TTGAACACAGCAGCCAGGGATT	-1.59
TTGTTGACTGATTTTCTGCAGG	-0.441
TTGTTCTTGACATCTGTTCACT	-0.626
TTGACTGATTTTCTGCAGGGTC	-0.256
TACATGAGTTGTAAGAGCCATT	-0.996
TTCTTGACATCTGTTCACTAGA	-0.341
TTTGTCTTTCTTTAGTCTGAGT	-1.1
TTGGGGACCTATATCTTCGGTC	-0.773
TGGATCTTCTAGTTTCTGCTGG	0.385
TTTCTTTAGTCTGAGTGCCATG	-1.41

Molecular target: NODAL
Test: as above
Conditions: shRNA

Sequence	sensor-assay potency score (higher = more potent)
TTTCAGCAGACTCTGGATGTAT	-0.374
TAACGTTTCAGCAGACTCTGGA	1.03
TGATCTAGGAGCACTCTGCCAT	-0.476
TTCAGTAAAGAGAACATCCAGC	0.203
TGGTGATCTAGGAGCACTCTGC	-1.24
TTATCCACATACAGCATGCTCA	-0.807
TTGGAGAATACATGAAAGCTAT	-0.351
TTTATGGTGATCTAGGAGCACT	-0.921
TGTCTTTATGGTGATCTAGGAG	-0.744
TAAAGAACTCATGCACTTGTGC	0.25
TCTGCCATTATCCACATACAGC	-1.71
ATGTATGCATGGTTGGTCGGAT	-0.818

Molecular target: NOL7
Test: as above
Conditions: shRNA

Sequence	sensor-assay potency score (higher = more potent)
TTTCTGACCATCCACCGTCTTT	-1.02
TCGATGAACAGCTCCTCGCGTC	-0.7
TTATTTACAGTAGTCCTGTTGG	-0.0686
TTTTGTACTTTAACTTTCTTGG	-0.17
TTTTTGTACTTTAACTTTCTTG	-0.529
TGTACTTTAACTTTCTTGGAGT	-0.613
